# Results from the supplement of paper PMC10127200.
# Counter-ions that a name gives are not always drawn.
# System: HEPG2
# Assay: Euclidean distance of Cell Painting phenotypic profile (signed KS, 77 features) to DMSO centroid (dimensionless distance); 5 or 10 uM (library dependent); higher = stronger phenotypic change vs DMSO (phenoactivity)
# Details: 48 h
# Summary of the method: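 Five cancer lines and a healthy fibroblast line received library compounds at 10 or 5 uM (library-dependent, 0.1% DMSO final) for 48 h. Stained cells were imaged confocally at 20X (9 fields/well). Harmony extracted 77 features, each scored as a signed Kolmogorov-Smirnov statistic against same-plate vehicle wells. Profiles were plate-position corrected, correlation-weighted and replicate-averaged at the top dose. Phenoactivity is the Euclidean distance from each profile to the median vehicle profile.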
row,SMILES,Euclidean distance
1,CN1CCN(Cc2ccc(Nc3ncc(Cl)c(Nc4ccccc4S(=O)(=O)N(C)C)n3)cc2)CC1,2.81
2,O=C1c2c(O)ccc(O)c2C(=O)c2c(NCCNCCO)ccc(NCCNCCO)c21 [Mitoxantrone 2HCl],5.09
3,Oc1ccc(Cl)c2cccnc12 [Cloxiquine],1.62
4,CO[C@H]1C[C@@H]2CC[C@@H](C)[C@@](O)(O2)C(=O)C(=O)N2CCCC[C@H]2C(=O)O[C@H]([C@H](C)C[C@@H]2CC[C@@H](OP(C)(C)=O)[C@H](OC)C2)CC(=O)[C@H](C)/C=C(\C)[C@@H](O)[C@@H](OC)C(=O)[C@H](C)C[C@H](C)/C=C/C=C/C=C/1C [Ridaforolimus (Deforolimus. MK-8669)],1.37
5,CCN(CC)CC(=O)Nc1c(C)cccc1C [Lidocaine],0.435
6,O=C(O)c1cn(-c2ccc(F)cc2)c2cc(N3CCNCC3)c(F)cc2c1=O [Sarafloxacin HCl],0.601
7,C=CCN1CCCC1CNC(=O)c1cc2nn[nH]c2cc1OC (centres undefined) [Alizapride HCl],1.28
8,CCOc1ccc(Cc2cc([C@@H]3O[C@H](CO)[C@@H](O)[C@H](O)[C@H]3O)ccc2Cl)cc1 [Dapagliflozin propanediol monohydrate],0.649
9,C[C@@H]1O[C@@H]1P(=O)(O)O [Fosfomycin Disodium],0.716
10,CN[C@@H](C)C(=O)N[C@H](C(=O)N1CCC[C@H]1C(=O)Nc1snnc1-c1ccccc1)C1CCCCC1,0.88
11,COc1ccc2cc(C(=O)O)ccc2c1 [6-Methoxy-2-naphthoic acid],0.634
12,C[N+](C)(C)NCCC(=O)[O-] [Mildronate],0.54
13,Cc1c(F)cc(C(=O)NC2CC2)cc1-c1ccc(C(=O)NCC(C)(C)C)cn1,0.761
14,COc1cc2c(cc1OC)CC(=O)N(CCCN(C)C[C@H]1Cc3cc(OC)c(OC)cc31)CC2 [Ivabradine HCl],2.1
15,CN(C)CCc1c[nH]c2ccc(C[C@H]3COC(=O)N3)cc12 [Zolmitriptan],0.663
16,CC(=O)Oc1cc(C(F)(F)F)ccc1C(=O)O [Triflusal],0.829
17,COc1ccnc(C[S+]([O-])c2nc3cc(OC(F)F)ccc3[nH]2)c1OC (centres undefined) [Pantoprazole],1.62

row,SMILES,Euclidean distance
1,COc1ccnc2[nH]cc(C(=O)C(=O)N3CCN(C(=O)c4ccccc4)C[C@H]3C)c12,0.554
2,COC1CCN(C(=O)c2cc(Cc3n[nH]c(=O)c4ccccc34)ccc2F)CC1,1.36
3,CSc1ccc2c(c1)N(CCC1CCCCN1C)c1ccccc1S2 (centres undefined) [Thioridazine hydrochloride],3.33
4,CCOc1ccc2c(c1)C(C)=CC(C)(C)N2 [Ethoxyquin],0.54
5,Cc1[nH]c2ccccc2c1CCNCc1ccc(/C=C/C(=O)NO)cc1 [Panobinostat],4.4
6,COc1cccc2cc(-c3nc([C@H]4CC[C@H](C(=O)O)CC4)n4ncnc(N)c34)[nH]c12,2.92
7,O=C(O)c1ccc2nc(-c3cc(Cl)cc(Cl)c3)oc2c1 [Tafamidis],0.971
8,N#CC(c1ccc(Cl)cc1)c1c(Cl)cc(-n2ncc(=O)[nH]c2=O)cc1Cl (centres undefined) [Diclazuril],2.11
9,O=C(O)Cc1ccc(-c2ccccc2)cc1 [4-Biphenylacetic acid],0.638
10,CC1(C)S[C@@H]2[C@H](NC(=O)Cc3ccccc3)C(=O)N2[C@H]1C(=O)O [Benzylpenicillin potassium],0.711
11,C[C@H](CCC(=O)O)[C@H]1CC[C@H]2[C@@H]3[C@H](O)C[C@@H]4C[C@H](O)CC[C@]4(C)[C@H]3C[C@H](O)[C@]12C [Cholic acid],0.875
12,CCN1CCN(Cc2ccc(Nc3ncc(F)c(-c4cc(F)c5nc(C)n(C(C)C)c5c4)n3)nc2)CC1,3.78
13,O=C(O)c1cc(=O)c2ccccc2o1 [Chromocarb],0.887
14,CC1=CC(=O)c2ccccc2C1=O [Menadione],0.759
15,CC(C)C[C@H](NC(=O)[C@H]1O[C@@H]1C(=O)O)C(=O)NCCCCN=C(N)N,0.615
16,CC[C@@H]([C@H](C)O)n1ncn(-c2ccc(N3CCN(c4ccc(OC[C@@H]5CO[C@@](Cn6cncn6)(c6ccc(F)cc6F)C5)cc4)CC3)cc2)c1=O [Posaconazole],1.43
17,CN1C(=O)C(C)(C)Oc2c(-c3cn(C)c(=O)c4[nH]ccc34)cc(S(C)(=O)=O)cc21,2.29
